In the library only some 12% were active in any assay of this set; here they are far more common.
CHX counter – affects cycloheximide protein synthesis inhibition readout, counter-screen. max response, %. 300,000 compounds, 12% hits. cell reporter, cycloheximide protein synthesis inhibition counterscreen; in the data active means max response mostly above about 13%, no sharp cut-off; inactive means mostly below about 14%; further: read at 38.3 µM for the half of the compounds with a filed dose
Shiga inhibitor – Shiga toxin inhibition; Vero cells, Shiga toxin protein synthesis inhibition reporter; inhibition, % at 38.7 µM; 290,000 compounds, 9.2% hits; in the data active means inhibition mostly above about 28%, no sharp cut-off; inactive means mostly below about 43%
SARS PLpro yeast – inhibitors of SARS-CoV papain-like protease in yeast; 330,000 compounds, 0.19% hits; S. cerevisiae expressing SARS-CoV PLpro, growth rescue; Potency, µM (series often up to 32.9 µM), hits mostly activators; further: nearly all actives have a fitted effect of over 55% in size
NS1 inh – influenza NS1 inhibition | Potency, µM (titrated, usually from 46.1 µM) | 270,000 compounds, 0.4% hits | AID 2326; further: actives are rising curves; nearly all actives have a fitted effect of over 50% in size
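Growth recovery, yeast-based: influenza A NS1 expressed in S. cerevisiae causes slow growth, and suppressors are detected by OD600. The parent strain without NS1 is used as positive control.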
Numbers stand for hits; i = inactive; ? = inconclusive; nt = no result given. Unless noted, the call rests on the fitted dose curve.

SMILES	CHX counter	Shiga inhibitor	SARS PLpro yeast	NS1 inh
COC(=O)/C(C#N)=C/c1c(N2CCN(c3ccccc3)CC2)nc2ccccn2c1=O	i	i	i	i
CCOC(=O)C1CCN(Cc2ccc(OCc3ccccc3)cc2)CC1	i	i	i	i
COc1cc(C(=O)Nc2cc(C)ccn2)ccc1OCC(=O)N1CCOCC1	42	51	i	i
Cc1ccc(C(=O)CCc2ccc(N)cc2)cc1	30.7	96.0	i	i
CCCCC(=O)Nc1cccc(-c2cn3ccsc3n2)c1	34	47	i	i
O=C(Nc1ccc(F)cc1)c1ccc2snnc2c1	29	52	i	i
O=C(O)CSc1nnc2c(n1)[nH]c1ccccc12	i	i	i	nt
Cc1ccccc1NC(=O)CCC(=O)OCCCC(F)(F)C(F)(F)F	i	i	i	i
Cc1ccc(CNC(=O)Nc2cccc(C)c2)cc1	37	75	i	i
CCOC(=O)CN=C/C(C(C)=O)=C(/C)O	i	i	i	i
O=C(NCc1ccc(F)cc1)Nc1ccc(Cl)cc1	36.0	i	i	i
CSC1=C(C#N)C(c2ccccc2Cl)C(C(C)=O)=C(C)N1 (stereo unspecified)	i	i	i	i
Cc1ccccc1Oc1ccccc1N	i	i	i	nt
O=C(COC(=O)c1cccs1)NC12CC3CC(CC(C3)C1)C2	29	i	i	nt
O=C(CCNS(=O)(=O)c1cccs1)N1CCc2ccccc2C1	28.7	86.3	i	i
COC(=O)Cn1cnc2c(nnn2-c2cccc(Cl)c2)c1=O	nt	nt	nt	i
O=C(CSCc1ccc(F)cc1)NC1CCCC1	25.6	37.3	i	i
CCc1ccc(CN(C(=O)c2cc3ccccc3oc2=O)C2CCS(=O)(=O)C2)cc1 (stereo unspecified)	27	72	i	i
Cc1ccc(CN2C(=O)CCC2C(=O)NCCN(CC(C)C)CC(C)C)cc1 (stereo unspecified)	26	i	i	i
CCn1c(SCC(=O)Nc2cccc(S(=O)(=O)N(C)c3ccccc3)c2)nnc1C1CC1	nt	nt	i	nt
O=C(N/N=C\c1ccc(F)cc1)c1csnn1	44	106	i	i
CCCn1c(N)c(C(=O)CSc2nnc(C3CC3)n2Cc2ccccc2)c(=O)n(C)c1=O	nt	nt	i	nt
O=C(O)CCC(=O)Nc1ccc(Sc2ccc([N+](=O)[O-])cc2)cc1	i	i	i	i
CC(=O)Nc1ccc2nc(NC(=O)c3cccnc3)sc2c1	27	46	i	i
O=C(c1ccc2c(c1)c(=O)oc1ccccc12)N1CCCCC1	nt	nt	nt	i
SMILES	CHX counter	Shiga inhibitor	SARS PLpro yeast	NS1 inh
O=C(NNC(=O)c1ccccc1OCc1ccccc1Cl)c1csc(N2CCOCC2)n1	10	i	i	i
Cc1cc(C)c(N(C(=O)c2csnn2)C(C(=O)NC2CCCC2)c2ccncc2)c(C)c1 (stereo unspecified)	i	i	i	i
COCCN(C(=S)Nc1ccc(C(C)C)cc1)C(C)c1cccs1 (stereo unspecified)	i	i	i	nt
Cc1cc2nc(-c3cccc(NC(=O)c4ccc(Br)o4)c3C)oc2cc1C	24	i	i	i
CC(C)(C)NC(=O)COc1ccc(CNCCc2ccccc2)cc1	i	i	i	i
CC(=O)c1c(C)[nH]c(C(=O)OCc2cccc(C)c2)c1C	35.7	94.5	i	i
Cc1cc(C)c(C(=O)CSc2nnc(C)c(=O)[nH]2)cc1C	48	95	i	i
CC1CCN(S(=O)(=O)CCNC(=O)c2ccccc2)CC1	nt	nt	i	nt
O=C(Oc1ccc(/C=N/NC(=O)c2ccccc2F)cc1)c1ccccc1	27	83	i	i
COC(=O)Cc1[nH]n(-c2ccccc2)c(=O)c1C(C)=Nc1ccccc1	i	i	i	nt
Cc1cc(N/N=C/c2ccccc2O)c2ccccc2n1	26	i	i	i
Cc1cc2nc(-c3ccc(SCC(=O)Nc4ccc(S(=O)(=O)NC5CC5)cc4)nc3)[nH]c2cc1C	46.2	69.5	i	i
COc1ccc(C(=O)CCC(C)(C)[N+](=O)[O-])cc1	32.3	i	i	nt
CCNc1oc(COc2ccccc2F)nc1C#N	25.7	106.6	i	i
O=C(CSc1ccc(Cl)cc1Cl)N1CCC(c2nc3ccccc3s2)CC1	i	i	i	i
O=C(/C=C/c1ccccc1)Nc1cc(NC(=O)/C=C/c2ccccc2)cc(C(=O)O)c1	i	i	i	?
CN(CC(=O)Nc1cccc(F)c1)C(=O)CCNC(=O)c1ccc(Br)cc1	22	i	?	i
N#C/C(=C\c1ccc(N2CCOCC2)o1)c1nc2ccccc2[nH]1	48.6	121.3	i	i
COc1ccc2c(c1OC)C(=O)N(c1cccc(/C=C/C(=O)O)c1)C2	i	i	i	i
CC(C)c1ccc(C2(C)NC(=O)N(CC(=O)NC3(C#N)CCCC3)C2=O)cc1 (stereo unspecified)	nt	nt	i	nt
COc1cccc(NC(=S)NCc2cccnc2)c1	i	i	i	i
O=C(Nc1ccc(-c2nc3ccccc3s2)c(O)c1)C1=COCCO1	131	73	i	i
O=C(C[C@H]1C/C=C\C[C@H](NC(=O)OCC2c3ccccc3-c3ccccc32)C(=O)OC[C@@H]2CCCN2C1=O)NCCO	nt	nt	i	nt
CCN1CCN(CCC(=O)Nc2ccc3c(c2)OCO3)CC1	i	i	i	i
Cc1cnc(SCc2ccc(Cl)cc2Cl)[nH]c1=O	i	i	i	i

Compound activity from PubChem BioAssay.
